Measurements: PubChem BioAssay AID1159580 (chemical genetic matrix, 2015)
Several values for one entry are separate records, joined by “and”; a condition that tells them apart may be missing. Equal entries are not always repeated. Among all 5,500 compounds or so, about 2,000 (36%) were called active. Roughly 18% stayed inconclusive and do not appear here. Rule as the data show it: active = normalized growth mostly below about 0.91 (no sharp cut-off); inconclusive = no clear call, values can overlap the other calls; inactive = mostly above about 0.92. This is one part of the list.

Experiment: chemical genetic growth profiling, strain panel (AID 1159580);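 also: tested at 20 µM; growth read once vehicle control cultures reached saturation at 30 °C; 1 = growth at the plate median or of vehicle wells; lower values mean less growth of the strain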
Settings: S. cerevisiae deletion strains, growth OD

Measured: normalized growth

Cc1cccc(C)c1OCC(C)N (stereo not drawn)
inactive: locus YAL013W, strain DEP1, stronger effect = lower value 0.993 | locus YAL021C, strain ccr4, stronger effect = lower value 0.986 | locus YAL026C, strain drs2, stronger effect = lower value 1.01 | locus YAL030W, strain snc1, stronger effect = lower value 1 | locus YAL040C, strain CLN3, stronger effect = lower value 0.998 | locus YBL061C, strain skt5, stronger effect = lower value 1 | locus YBR009C, strain hhf1, stronger effect = lower value 1.01 | locus YBR021W, strain FUR4, stronger effect = lower value 0.997 | locus YBR023C, strain chs3, stronger effect = lower value 1 | locus YBR171W, strain sec66, stronger effect = lower value 1.02 | locus YBR229C, strain ROT2, stronger effect = lower value 0.998 | locus YBR231C, strain swc5, stronger effect = lower value 1.02 | locus YBR279W, strain paf1, stronger effect = lower value 1.01 | locus YCL011C, strain gbp2, stronger effect = lower value 1 | locus YCL016C, strain dcc1, stronger effect = lower value 1.01 | locus YCL029C, strain bik1, stronger effect = lower value 0.987 | locus YCL061C, strain MRC1 (second series), stronger effect = lower value 0.997 | locus YCL061C, strain MRC1, stronger effect = lower value 1.01 | locus YCL069W, strain vba3, stronger effect = lower value 1.01 | locus YCR088W, strain abp1, stronger effect = lower value 1 | locus YDL005C, strain med2, stronger effect = lower value 1.01 | locus YDL035C, strain GPR1, stronger effect = lower value 1 | locus YDL040C, strain nat1, stronger effect = lower value 1.01 | locus YDL074C, strain BRE1, stronger effect = lower value 1.05 | locus YDL101C, strain DUN1, stronger effect = lower value 1.02 | locus YDL134C, strain PPH21, stronger effect = lower value 0.983 | locus YDL185W, strain tfp1, stronger effect = lower value 0.95 | locus YDL192W, strain arf1, stronger effect = lower value 0.991 | locus YDR001C, strain nth1, stronger effect = lower value 1 | locus YDR069C, strain doa4, stronger effect = lower value 1.01 | locus YDR101C, strain arx1, stronger effect = lower value 0.996 | locus YDR137W, strain rgp1, stronger effect = lower value 1.01 | locus YDR159W, strain sac3, stronger effect = lower value 1.01 | locus YDR162C, strain NBP2, stronger effect = lower value 0.979 | locus YDR195W, strain ref2 0.998 | locus YDR297W, strain sur2, stronger effect = lower value 1.01 | locus YDR318W, strain mcm21, stronger effect = lower value 0.99 | locus YDR334W, strain swr1, stronger effect = lower value 1.01 | locus YDR335W, strain msn5, stronger effect = lower value 1.01 | locus YDR363W, strain ESC2, stronger effect = lower value 0.97 | locus YDR388W, stronger effect = lower value 1.01 | locus YDR392W, strain spt3, stronger effect = lower value 1.01 | locus YDR502C, strain sam2, stronger effect = lower value 1 | locus YEL003W, strain gim4, stronger effect = lower value 1.01 | locus YEL037C, strain rad23, stronger effect = lower value 0.992 | locus YEL061C, strain CIN8 (second series), stronger effect = lower value 1 | locus YEL061C, strain CIN8, stronger effect = lower value 0.991 | locus YER002W, strain NOP16, stronger effect = lower value 1.01 | locus YER015W, strain faa2, stronger effect = lower value 1.02 | locus YER016W, strain bim1, stronger effect = lower value 1.01 | locus YER110C, stronger effect = lower value 0.98 | locus YER111C, strain swi4, stronger effect = lower value 1.02 | locus YER155C, strain BEM2 (second series), stronger effect = lower value 1.02 | locus YER155C, strain BEM2, stronger effect = lower value 0.999 | locus YER167W, strain BCK2, stronger effect = lower value 1.01 | locus YFR010W, strain ubp6, stronger effect = lower value 1.02 | locus YGL078C, strain dbp3, stronger effect = lower value 0.977 | locus YGL086W, strain mad1, stronger effect = lower value 1.01 | locus YGL167C, strain pmr1, stronger effect = lower value 1 | locus YGL173C, strain kem1, stronger effect = lower value 1.02 | locus YGL227W, strain vid30, stronger effect = lower value 1.01 | locus YGL240W, strain doc1, stronger effect = lower value 1.02 | locus YGL248W, strain PDE1, stronger effect = lower value 1.01 | locus YGL253W, strain hxk2, stronger effect = lower value 1.01 | locus YGR135W, strain pre9, stronger effect = lower value 0.975 | locus YGR252W, strain gcn5, stronger effect = lower value 1.01 | locus YHR013C, strain ard1, stronger effect = lower value 1.01 | locus YHR027C, strain rpn1, stronger effect = lower value 1.01 | locus YHR030C, strain SLT2, stronger effect = lower value 0.977 and 0.988 | locus YHR079C, strain IRE1 (second series), stronger effect = lower value 0.983 | locus YHR079C, strain IRE1, stronger effect = lower value 0.994 | locus YHR094C, strain hxt1, stronger effect = lower value 0.999 | locus YHR129C, strain ARP1, stronger effect = lower value 0.999 | locus YHR142W, strain chs7, stronger effect = lower value 1 | locus YHR200W, strain rpn10, stronger effect = lower value 0.973 | locus YIL066C, strain RNR3, stronger effect = lower value 1.01 | locus YIL073C, strain SPO22, stronger effect = lower value 0.862 | locus YIL125W, strain kgd1, stronger effect = lower value 0.995 | locus YIR030C, strain dcg1, stronger effect = lower value 0.987 | locus YJL092W, strain hpr5, stronger effect = lower value 1.01 | locus YJL095W, strain BCK1 (second series), stronger effect = lower value 1 | locus YJL095W, strain BCK1, stronger effect = lower value 1.05 and 0.977 | locus YJL115W, strain asf1, stronger effect = lower value 1.01 | locus YJL129C, strain trk1, stronger effect = lower value 1.02 | locus YJL134W, strain LCB3, stronger effect = lower value 0.987 | locus YJL154C, strain vps35, stronger effect = lower value 1.01 | locus YJL164C, strain tpk1, stronger effect = lower value 1.01 | locus YJL166W, strain qcr8, stronger effect = lower value 1 | locus YJL168C, strain set2, stronger effect = lower value 0.997 | locus YJL187C, strain SWE1 (second series), stronger effect = lower value 1.01 | locus YJL187C, strain SWE1, stronger effect = lower value 1 | locus YJR043C, strain POL32, stronger effect = lower value 1 | locus YJR066W, strain TOR1, stronger effect = lower value 0.96
